The values that follow come from ChEMBL document CHEMBL2218924, “A broad activity screen in support of a chemogenomic map for kinase signalling research and drug discovery” (Biochem J, 2013).

The target of test [1] is T1, Phosphorylase b kinase gamma catalytic chain, liver/testis isoform (Homo sapiens) (UniProt P15735).
T1 sequence (whole entry): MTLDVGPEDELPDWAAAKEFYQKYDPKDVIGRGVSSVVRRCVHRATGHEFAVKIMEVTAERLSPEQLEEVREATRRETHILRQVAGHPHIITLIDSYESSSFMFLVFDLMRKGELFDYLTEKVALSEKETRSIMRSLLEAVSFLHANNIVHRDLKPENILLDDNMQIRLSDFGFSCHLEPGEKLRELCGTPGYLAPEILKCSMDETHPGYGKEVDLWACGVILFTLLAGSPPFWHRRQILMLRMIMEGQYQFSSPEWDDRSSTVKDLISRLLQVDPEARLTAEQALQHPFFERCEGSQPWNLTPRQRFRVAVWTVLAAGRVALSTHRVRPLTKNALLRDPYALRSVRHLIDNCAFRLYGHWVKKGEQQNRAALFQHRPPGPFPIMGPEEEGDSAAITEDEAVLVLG
Conditions: at 1 µM; call rule not given here.

Test [2] deals with T1, Phosphorylase b kinase gamma catalytic chain, liver/testis isoform (Homo sapiens). Conditions: at 10 µM.
Test [3] addresses Serine/threonine-protein kinase pim-1 (Homo sapiens) (UniProt P11309). Conditions: at 1 µM.
For test [4] the target is unchanged. Conditions: at 10 µM.
Test [5] addresses Serine/threonine-protein kinase pim-2 (Homo sapiens) (UniProt Q9P1W9). Conditions: at 1 µM.
For test [6] the target is unchanged. Conditions: at 10 µM.
Test [7] addresses Serine/threonine-protein kinase pim-3 (Homo sapiens) (UniProt Q86V86). As to conditions: at 1 µM.
For test [8] the target is unchanged. As to conditions: at 10 µM.
In test [9] the target is Serine/threonine-protein kinase PLK1 (Homo sapiens) (UniProt P53350). As to conditions: at 1 µM.
The target is the same in test [10]. As to conditions: at 10 µM.
Test [11] deals with Serine/threonine-protein kinase PLK3 (Homo sapiens) (UniProt Q9H4B4). Conditions: at 1 µM.
Test [12] has the same target. As to conditions: at 10 µM.
The target in test [13] is T2, cAMP-dependent protein kinase catalytic subunit PRKX (Homo sapiens) (UniProt P51817).
T2 sequence (whole entry): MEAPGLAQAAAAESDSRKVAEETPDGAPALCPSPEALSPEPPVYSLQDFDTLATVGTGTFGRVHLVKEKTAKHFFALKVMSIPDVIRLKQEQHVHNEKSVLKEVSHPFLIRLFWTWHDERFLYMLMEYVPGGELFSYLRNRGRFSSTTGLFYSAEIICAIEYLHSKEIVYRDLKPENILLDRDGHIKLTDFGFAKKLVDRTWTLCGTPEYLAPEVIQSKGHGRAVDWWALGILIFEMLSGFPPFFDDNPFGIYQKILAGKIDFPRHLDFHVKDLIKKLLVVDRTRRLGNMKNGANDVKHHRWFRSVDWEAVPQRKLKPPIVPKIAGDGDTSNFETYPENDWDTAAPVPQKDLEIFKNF
Conditions: at 1 µM.

The target of test [14] is T2, cAMP-dependent protein kinase catalytic subunit PRKX (Homo sapiens). Conditions: at 10 µM.
The target of test [15] is Protein-tyrosine kinase 2-beta (Homo sapiens) (UniProt Q14289). As to conditions: at 1 µM.
For test [16] the target is unchanged. Conditions: at 10 µM.
For test [17], the target named is Receptor-interacting serine/threonine-protein kinase 2 (Homo sapiens) (UniProt O43353). As to conditions: at 1 µM.
Test [18] has the same target. As to conditions: at 10 µM.
Test [19] concerns the target Rho-associated protein kinase 1 (Homo sapiens) (UniProt Q13464). Conditions: at 10 µM.
The target is the same in test [20]. Conditions: at 1 µM.

Sequence of Serine/threonine-protein kinase PLK1 (Homo sapiens) (P53350 whole entry): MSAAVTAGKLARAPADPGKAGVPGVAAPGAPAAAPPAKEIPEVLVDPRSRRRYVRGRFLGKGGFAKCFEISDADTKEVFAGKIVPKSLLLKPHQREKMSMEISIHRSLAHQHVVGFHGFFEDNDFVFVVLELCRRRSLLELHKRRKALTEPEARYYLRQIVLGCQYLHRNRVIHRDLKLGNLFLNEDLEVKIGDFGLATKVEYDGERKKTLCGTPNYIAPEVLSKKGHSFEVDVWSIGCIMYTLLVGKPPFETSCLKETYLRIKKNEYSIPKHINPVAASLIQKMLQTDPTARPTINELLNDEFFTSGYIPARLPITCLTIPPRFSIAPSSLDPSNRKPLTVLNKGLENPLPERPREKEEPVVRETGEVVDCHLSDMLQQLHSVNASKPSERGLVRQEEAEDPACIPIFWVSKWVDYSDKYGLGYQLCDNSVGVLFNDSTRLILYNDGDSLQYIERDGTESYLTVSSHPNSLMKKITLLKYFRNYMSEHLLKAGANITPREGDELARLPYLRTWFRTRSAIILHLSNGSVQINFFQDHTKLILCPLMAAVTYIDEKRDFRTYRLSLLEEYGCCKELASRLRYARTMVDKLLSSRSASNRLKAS
Sequence of Protein-tyrosine kinase 2-beta (Homo sapiens) (Q14289 whole entry, looked up): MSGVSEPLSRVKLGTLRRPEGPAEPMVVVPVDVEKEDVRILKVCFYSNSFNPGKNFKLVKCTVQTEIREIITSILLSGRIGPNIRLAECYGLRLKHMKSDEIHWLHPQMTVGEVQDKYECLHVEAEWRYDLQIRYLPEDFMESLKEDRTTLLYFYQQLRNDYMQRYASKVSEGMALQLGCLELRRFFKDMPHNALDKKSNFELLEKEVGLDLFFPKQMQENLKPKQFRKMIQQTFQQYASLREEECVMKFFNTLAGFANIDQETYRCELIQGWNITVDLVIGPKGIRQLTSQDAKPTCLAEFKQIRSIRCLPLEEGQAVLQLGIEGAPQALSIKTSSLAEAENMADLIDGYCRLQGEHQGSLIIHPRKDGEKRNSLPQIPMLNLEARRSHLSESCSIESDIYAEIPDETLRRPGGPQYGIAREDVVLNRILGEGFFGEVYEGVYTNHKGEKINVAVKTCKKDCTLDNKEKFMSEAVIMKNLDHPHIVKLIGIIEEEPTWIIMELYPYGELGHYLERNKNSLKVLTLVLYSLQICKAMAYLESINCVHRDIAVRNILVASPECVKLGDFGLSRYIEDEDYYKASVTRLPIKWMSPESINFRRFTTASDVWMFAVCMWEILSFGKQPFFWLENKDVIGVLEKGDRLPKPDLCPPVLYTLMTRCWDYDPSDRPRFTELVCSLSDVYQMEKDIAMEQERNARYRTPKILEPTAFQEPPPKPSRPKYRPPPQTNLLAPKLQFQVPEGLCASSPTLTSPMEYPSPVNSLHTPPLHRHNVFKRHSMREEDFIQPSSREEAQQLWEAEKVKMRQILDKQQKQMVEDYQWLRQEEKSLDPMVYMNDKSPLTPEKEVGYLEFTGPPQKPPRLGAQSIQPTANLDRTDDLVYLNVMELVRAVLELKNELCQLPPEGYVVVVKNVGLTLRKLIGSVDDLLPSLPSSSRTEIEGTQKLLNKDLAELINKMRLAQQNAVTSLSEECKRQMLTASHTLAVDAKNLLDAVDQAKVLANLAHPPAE
Sequence of Serine/threonine-protein kinase PLK3 (Homo sapiens) (Q9H4B4 whole entry, looked up): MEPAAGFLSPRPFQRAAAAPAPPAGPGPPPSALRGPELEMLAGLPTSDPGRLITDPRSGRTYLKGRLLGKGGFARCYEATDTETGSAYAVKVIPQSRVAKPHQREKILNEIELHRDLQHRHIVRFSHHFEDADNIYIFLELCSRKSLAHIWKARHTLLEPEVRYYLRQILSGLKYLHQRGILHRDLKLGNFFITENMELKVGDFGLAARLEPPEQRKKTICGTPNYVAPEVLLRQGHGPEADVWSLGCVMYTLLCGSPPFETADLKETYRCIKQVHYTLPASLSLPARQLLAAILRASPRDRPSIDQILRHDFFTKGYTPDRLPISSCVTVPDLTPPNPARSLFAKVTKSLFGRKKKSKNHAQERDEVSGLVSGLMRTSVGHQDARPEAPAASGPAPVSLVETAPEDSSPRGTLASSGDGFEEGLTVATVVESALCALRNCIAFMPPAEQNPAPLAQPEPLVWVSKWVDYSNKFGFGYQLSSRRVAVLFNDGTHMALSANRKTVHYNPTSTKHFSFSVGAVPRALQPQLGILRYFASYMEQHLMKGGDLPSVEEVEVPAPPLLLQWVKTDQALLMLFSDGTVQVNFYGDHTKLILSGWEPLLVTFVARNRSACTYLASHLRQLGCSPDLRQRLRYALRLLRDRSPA
Sequence of Serine/threonine-protein kinase pim-2 (Homo sapiens) (Q9P1W9 whole entry, looked up): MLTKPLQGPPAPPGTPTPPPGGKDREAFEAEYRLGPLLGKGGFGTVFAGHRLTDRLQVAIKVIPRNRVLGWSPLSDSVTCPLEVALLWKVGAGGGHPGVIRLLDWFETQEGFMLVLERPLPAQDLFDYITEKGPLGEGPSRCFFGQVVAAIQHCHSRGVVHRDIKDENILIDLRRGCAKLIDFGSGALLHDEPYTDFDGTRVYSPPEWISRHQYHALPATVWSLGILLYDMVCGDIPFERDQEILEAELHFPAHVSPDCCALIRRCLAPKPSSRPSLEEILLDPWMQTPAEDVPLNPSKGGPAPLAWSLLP
Sequence of Serine/threonine-protein kinase pim-1 (Homo sapiens) (P11309 whole entry, looked up): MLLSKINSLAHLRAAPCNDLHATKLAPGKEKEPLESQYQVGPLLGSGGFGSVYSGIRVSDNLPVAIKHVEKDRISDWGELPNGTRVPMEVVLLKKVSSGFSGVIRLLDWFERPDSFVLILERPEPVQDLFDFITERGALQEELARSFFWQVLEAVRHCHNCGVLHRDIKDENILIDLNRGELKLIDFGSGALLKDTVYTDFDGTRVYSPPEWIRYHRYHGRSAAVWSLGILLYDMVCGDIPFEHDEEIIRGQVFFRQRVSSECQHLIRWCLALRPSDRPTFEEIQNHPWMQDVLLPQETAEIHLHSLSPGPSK
Sequence of Receptor-interacting serine/threonine-protein kinase 2 (Homo sapiens) (O43353 whole entry): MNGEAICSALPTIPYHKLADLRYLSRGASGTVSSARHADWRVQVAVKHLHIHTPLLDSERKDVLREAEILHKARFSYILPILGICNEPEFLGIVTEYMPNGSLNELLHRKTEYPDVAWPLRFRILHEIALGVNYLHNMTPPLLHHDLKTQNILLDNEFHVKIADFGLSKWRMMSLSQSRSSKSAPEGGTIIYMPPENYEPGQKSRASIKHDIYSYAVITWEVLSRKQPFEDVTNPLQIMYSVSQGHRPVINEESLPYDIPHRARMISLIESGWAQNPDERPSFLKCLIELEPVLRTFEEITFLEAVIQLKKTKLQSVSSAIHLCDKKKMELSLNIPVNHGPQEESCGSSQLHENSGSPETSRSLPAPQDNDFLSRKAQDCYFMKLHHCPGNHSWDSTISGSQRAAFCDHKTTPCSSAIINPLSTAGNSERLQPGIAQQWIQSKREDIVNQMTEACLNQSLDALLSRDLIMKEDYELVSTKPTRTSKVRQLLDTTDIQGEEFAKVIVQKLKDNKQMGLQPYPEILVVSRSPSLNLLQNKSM

As for `O=C1NC(=O)c2c1c1c3ccccc3[nH]c1n1cncc21`, the residual activity came to 95% in [1]; 70% in test [2]; 6% in test [3]; 2% in test [4]; 5% in [5]; 0% in test [6]. Besides, the residual activity in test [7] was 14%; in test [8], 17%; in test [9], 62%; in test [10] it was 60%; in test [11], 55% (inactive); in test [12], 31%. Also, the residual activity turned out to be 80% in test [13]; 75% in test [14]; 32% in test [15]; 19% in test [16]; 79% in [17]; 72% in test [18]. Further, the residual activity in test [19] came to 96%.
In the case of `CCCC(=O)Oc1ccc2[nH]c(C(=O)c3cc4ccccc4[nH]3)cc2c1`, the residual activity is 95% in test [1]; 96% in test [2]; 101% in [3]; 121% in [4]; 98% in test [6]; 93% in test [7]. For the same compound, the residual activity is 96% in test [8]; 86% in test [9]; 58% in test [10]; 93% (inactive) in test [11]; 85% in [12]; 88% in test [13]. The residual activity in test [14] worked out at 92%; in [15] it was 122%; in [16], 85%; in test [17], 91%; in test [18] it was 89%; in test [20], 103%. In test [19], the residual activity turned out to be 128%.
`CC(C)(C)c1nc2c3ccc(F)cc3c3c(=O)[nH]ccc3c2[nH]1`: the residual activity in test [1] was 41%; in test [2] it was 24%; in test [11] it was 55% (inactive); in test [12], 64%; in [17], 18%; in test [18] it was 20%.
As to `NC(=O)c1ccc(-c2nc(-c3ccc4c(c3)OCCO4)c(-c3ccccn3)[nH]2)cc1`, the residual activity in test [1] was determined as 90%; in test [2] it was 93%; in test [7], 96%; in test [8] it was 97%; in test [9], 81%; in [10] it was 71%. The residual activity in test [13] was 82%; in [14] it was 86%; in test [17], 55%; in [18], 18%; in [20], 118%; in test [19] it was 90%.
As for `Nc1ncnc2c1c(-c1ccc(Oc3ccccc3)cc1)cn2C1CCCC1`, the residual activity in [1] was 97%; in test [2] it was 95%; in test [3], 103%; in test [4], 88%; in test [5] it was 106%; in test [7], 88%. In addition, the residual activity is 88% in [8]; 83% in [9]; 50% in [10]; 80% (inactive) in test [11]; 91% in test [12]; 85% in [13]. The residual activity in [14] is 66%; in [15], 86%; in test [16] it was 25%; in [17], 21%; in test [18] it was 15%; in test [20] it was 116%. Further, in test [19], the residual activity was found to be 122%.
On to `Cn1sc(=O)n(Cc2ccccc2)c1=O`, for which the residual activity in [1] stood at 90%; in [2], 98%; in test [4] it was 95%; in test [6], 143%; in [7], 80%; in test [8], 85%. The residual activity was determined as 69% in test [9]; 70% in test [10]; 89% in test [12]; 76% in test [13]; 87% in [14]; 92% in test [17]. Besides, the residual activity in test [18] was 86%.
Regarding `Nc1ncnc2[nH]nc(Nc3ccc(F)cc3)c12`, the residual activity in test [1] stood at 102%; in [2], 99%; in test [3], 115%; in test [4], 53%; in test [5], 133%; in test [6] it was 99%. The residual activity is 69% in test [8]; 77% in [10]; 103% (inactive) in [11]; 94% in [12]; 21% in test [14]; 101% in [15]. The residual activity in test [16] came out at 79%; in test [17] it was 46%; in test [18] it was 21%; in [20] it was 128%; in [19] it was 101%.
In the case of `CC(C)(C)n1nc(Cc2cccc3ccccc23)c2c(N)ncnc21`, the residual activity came out at 98% in [1]; 109% in test [2]; 77% in [3]; 106% in test [4]; 114% in test [5]; 96% in [7]. Besides, the residual activity is 95% in test [8]; 99% in [9]; 75% in test [10]; 94% (inactive) in [11]; 97% in test [12]; 98% in test [13]. The residual activity in test [14] was determined as 75%; in test [15] it was 89%; in test [16], 29%; in [17], 27%; in test [18], 17%; in [20], 114%. Moreover, the residual activity in test [19] turned out to be 125%.
In the case of `CN(C)S(=O)(=O)c1ccc2c(c1)/C(=C/c1cc3c([nH]1)CCCC3)C(=O)N2`, the residual activity in [1] came to 48%; in [2], 46%; in [4], 86%; in [5], 123%; in test [6] it was 121%; in test [7] it was 93%. Further, the residual activity in test [8] is 94%; in [9] it was 96%; in test [10], 95%; in test [13] it was 95%; in test [14], 91%; in test [20] it was 132%. For the same compound, in [19], the residual activity is 100%.
Take `CCOC(=O)c1c(C)[nH]c(/C=C2\C(=O)Nc3ccccc32)c1C`: the residual activity is 87% in test [1]; 92% in [2]; 72% in test [3]; 74% in [10]; 86% (inactive) in [11]; 88% in test [12]. Besides, the residual activity in [15] was found to be 80%; in test [16] it was 45%; in test [17] it was 96%; in test [18], 99%.
Turning to `O=C(CCCc1ccc(-c2ccccc2F)cc1)Nc1ccc(O)cc1`, the residual activity stood at 109% in test [1]; 112% in test [2]; 100% in [3]; 97% in test [4]; 139% in test [6]; 96% in test [7]. Besides, the residual activity in test [8] is 97%; in test [9], 93%; in test [10], 103%; in test [11], 99% (inactive); in [12], 98%; in test [13], 100%. For the same compound, the residual activity in test [14] came to 101%; in test [15] it was 105%; in test [16] it was 104%; in test [17] it was 94%; in test [18], 95%; in test [20], 107%. For the same compound, the residual activity in [19] was determined as 100%.
`O=C(c1ccccc1)c1ccc(N2CCOCC2)cc1O`: the residual activity came out at 84% in test [1]; 113% in test [2]; 76% in test [3]; 81% in test [4]; 93% in test [9]; 75% in test [10]. In addition, the residual activity in [11] is 91% (inactive); in [12] it was 88%; in test [13], 86%; in test [14], 94%; in test [15] it was 130%; in test [17], 99%. Also, the values for the residual activity in test [18] and in test [19] were 87% and 121%, respectively.
Consider `CCCCc1c(-c2ccc(OC)cc2)[nH]c2nccnc12`, for which the residual activity stood at 113% in test [1]; 109% in test [2]; 109% in [3]; 88% in test [4]; 112% in test [5]; 104% in test [6]. Further, the residual activity in [7] came out at 104%; in test [8], 113%; in test [9] it was 81%; in test [13], 84%; in test [14] it was 101%; in test [15] it was 54%. Also, the residual activity in test [16] stood at 32%; in test [17], 67%; in [18], 82%; in test [20] it was 117%; in test [19], 102%.
